Results from ChEMBL document CHEMBL3988442, “University of Dundee, Small-Polar-MMV Screening Library” (2021).
Screen size: about 48,000 compounds; about 13,000 (27%) showed an effect of 50% or more. The list shows a part of the results.

Each compound was assayed on Wolbachia pipientis (assay: Anti-Wolbachia Cell-Based Screen). Conditions: 5 µM.
Type: functional
Parameters: scale not given: in the data most compounds retested in dose-response had high values

| Structure (SMILES) | Percent Effect [%] |
| --- | --- |
| COc1ncc(NC(=O)Nc2cc(C)ccc2OC)cn1 | 7.981 |
| CC(C)C(=O)N1Cc2ccccc2CC2(CCCCN2C)C1 (stereo unspecified) | 96.75 |
| CCc1oc(C(=O)NC(C)Cc2cnccn2)cc1CN1CCCC1 (stereo unspecified) | 92.2 |
| Cc1cccc2cc(C(=O)N3CCN(S(=O)(=O)N(C)C)CC3)n(C)c12 | -7.336 |
| CNc1cncc(C2CCCN2Cc2ccnc(C)n2)n1 (stereo unspecified) | 94.65 |
| CN(CCCc1cnn(C)c1)C(=O)C1COc2ccccc2C1 (stereo unspecified) | -12.29 |
| CC(C)(C)CCNc1nccc(-c2c[nH][nH]c2=O)n1 | 100.4 |
| CC(C)CN1CC(c2nc(-c3cccc(F)c3)c[nH]2)CC1=O (stereo unspecified) | -7.334 |
| CCCC(C)C(=O)Nc1ccc(OC)nc1N1CCN(C(C)=O)CC1 (stereo unspecified) | -14.17 |
| Cc1cc(C)n(CC(C)NC(=O)c2cc(CN3CCC(O)CC3)on2)n1 (stereo unspecified) | -12.5 |
| O=C(N[C@@H]1CCCNC1)C1(Oc2ccc(Cl)cc2)CCNCC1 | -9.041 |
| CN(CCc1ccccn1)C(=O)C(c1cccnc1)N1CCOCC1 (stereo unspecified) | 2.073 |
| CN(C)C(=O)CO[C@H]1COCCN(C2CCOCC2)C1 | -5.811 |
| CN(C)C(=O)Cn1cc(C#N)c(=O)c2cc(Br)ccc21 | -22.43 |
| Cc1ccc(CNC(=O)c2ccc(CNS(C)(=O)=O)o2)cc1F | 2.956 |
| CCCn1nc(-c2nc(COC)no2)ccc1=O | -14.93 |
| Cc1ncsc1CCN(C)Cc1cc2n(n1)CCN(Cc1ncc[nH]1)C2 | 0.3121 |
| COc1cc2c(nn1)CCN(Cc1nnc(Cc3ccccc3)o1)C2 | 16.22 |
| CC(=O)N1C[C@H]2CCCN(Cc3ccc(C)o3)[C@H]2C1.O=C(O)C(F)(F)F | -21.55 |
| CCc1c(O)nc(SCC(=O)N(CC)CC)n(C(C)CC)c1=O (stereo unspecified) | -0.2531 |
| Cc1cccc(OC2CCN(c3ncc(C#N)cc3Cl)CC2)n1 | -14.79 |
| CC(C)c1cccc(N2CCCC3(CCC(=O)N(C4CC4)C3)C2)n1 (stereo unspecified) | 105.3 |
| Cc1nn(C)c(N(C)C)c1CNCC(O)c1ccccc1F (stereo unspecified) | 78.77 |
| Cn1ccnc1CN(CCCO)CC(F)(F)F | -6.784 |

| Structure (SMILES) | Percent Effect [%] |
| --- | --- |
| COc1ccc(C)cc1C1(CNc2cn[nH]c(=O)c2Cl)CCOCC1 | 1.939 |
| c1ncn(CC2CCCN(Cc3noc(C4CC4)n3)C2)n1 (stereo unspecified) | 115 |
| Cn1nc(C(=O)NCc2ccccn2)c2c1CCS(=O)(=O)C2 | 2.968 |
| COc1ccc2c(c1)C(C(=O)N(C)CCc1scnc1C)CC(=O)N2 (stereo unspecified) | 13.25 |
| CCc1n[nH]c(C2CN(C(=O)c3ncoc3CC)CCO2)n1 (stereo unspecified) | 97.1 |
| O=C(c1cnccn1)N1CCCC2(CCCN2Cc2cccnc2)C1 (stereo unspecified) | 8.648 |
| COCc1cc(N2CCOCC2)n2nccc2n1 | 9.055 |
| CNc1cc(CNC(=O)c2ccccc2OC)nc(-c2ccncc2)n1 | 104.1 |
| CCC(=O)N1CCCN(c2cncc(-n3nc(C)cc3C)n2)CC1 | -2.482 |
| CCn1nc(-c2ccccc2F)ccc1=O | 11.86 |
| CCc1noc(CC)c1CNC(=O)Nc1cccc([S+](C)[O-])c1 (stereo unspecified) | -9.563 |
| CNc1cc2c(nn1)CCN(C(=O)c1cccc3c1OCCO3)C2 | 94.51 |
| Cc1noc([C@@H]2C[C@@H]3CCN(CC4CC4)C[C@H]3O2)n1.O=C(O)C(F)(F)F | -0.5641 |
| CN(Cc1ccco1)C(=O)CN1CCCCC1Cn1cccn1 (stereo unspecified) | 4.659 |
| CC(=O)N[C@@H]1CN(CC(=O)NCc2ccccc2C)C[C@H]1C(C)C | -3.086 |
| Cc1cccc(CO[C@@H]2CO[C@@]3(CCN(S(=O)(=O)N(C)C)C3)C2)n1.O=C(O)C(F)(F)F | 0.8682 |
| COc1ccc(-c2noc(C(CC(C)C)N3CCCCC3=O)n2)cn1 (stereo unspecified) | 9.971 |
| Cc1nn(C)cc1-c1ccnc(N(C)Cc2ccon2)n1 | 9.555 |
| COCCN1CCCC2(CCN(c3ncc(Cl)cc3Cl)C2)C1=O (stereo unspecified) | 5.155 |
| Cc1cc(CN2CCN(C(C)C(=O)NCc3cccs3)CC2)no1 (stereo unspecified) | -4.683 |
| Cc1occc(=O)c1OCc1noc(C(=O)NCC(C)C)n1 | 118 |
| Cc1cccc(-c2nc(C)nn2CC(=O)NC(C)C2CC2)c1 (stereo unspecified) | 96.27 |
| Cc1ccc(N2Cc3nc(=O)[nH]n3C2=O)cc1 | -1.797 |
| Cn1ccc(CN2CCC(COC3CCCC3)CC2)cc1=O | 0.749 |

| Structure (SMILES) | Percent Effect [%] |
| --- | --- |
| CCc1nn(C)c(Cl)c1CN1CCCC2(CC1)CN(C)C(=O)O2 (stereo unspecified) | 89.96 |
| Cc1n[nH]c(C)c1-c1cc(-c2cccc(O)c2)nc(N)c1C#N | 88.86 |
| CN(Cc1ccc(Br)o1)C(=O)Nc1cccnc1 | 14.31 |
| NC1CCc2c(ccc(=O)n2Cc2ccncc2)C1 (stereo unspecified) | -38.16 |
| CC(=O)N1CCc2ccccc2C1CC(=O)NCc1nnc(C)o1 (stereo unspecified) | -6.807 |
| Cc1cc(C)n(CC2CN(CC(=O)NC3CCCC3)CCO2)n1 (stereo unspecified) | -2.568 |
| C1CCC(c2nn3c(C4CCCO4)nnc3s2)C1 (stereo unspecified) | 94.06 |
| CN(C)c1ncc2c(n1)CCCC2NC(=O)c1ccsc1 (stereo unspecified) | -6.116 |
| CC(=O)NC1CCCN(C(=O)Nc2nnc(C(C)C)s2)C1 (stereo unspecified) | -25.39 |
| OCC1CCCN1c1cc(NCc2cccs2)ncn1 (stereo unspecified) | 94.03 |
| CCc1n[nH]c(C2CN(C(=O)Cc3cccs3)CCO2)n1 (stereo unspecified) | 122.2 |
| Cc1ccc(C2CN(Cc3cnc(-c4ccccn4)s3)CCO2)o1 (stereo unspecified) | 1.384 |
| Cc1ccc2cccc(S(=O)(=O)N(C)CC3CCN(C)CC3)c2n1 | 117.6 |
| Cc1cccc(C(=O)N2C[C@@H]3CCN(C(C)C)C[C@@H]3C2)c1.O=C(O)C(F)(F)F | -3.353 |
| CC(C)C(NCc1ccc(Cn2cncn2)cc1)c1ccc(F)cn1 (stereo unspecified) | 90.96 |
| CCOCC1CN(C(=O)N(C)C)Cc2nnn(CC3CC3)c21 (stereo unspecified) | -7.85 |
| O=C(c1cccnc1)N1C[C@@H]2CC[C@H](C1)N(Cc1cc(F)ccc1F)C2 | -19.69 |
| O=C(NCC1CC1)Nc1cccc(N2CCN(CC3CC3)CC2)c1 | 0.3476 |
| O=C(CCN1C(=O)CCC1=O)Nc1ccc(Cl)cc1 | 9.29 |
| CCC(NC(=O)c1cc(CC(C)C)nn1C)c1cc(C)ccn1 (stereo unspecified) | 6.008 |
| CN(C)c1nccc(N2CCO[C@H]3CN(CC4CCOCC4)C[C@H]32)n1 | 11.02 |
| CCCc1nnsc1C(=O)NCC1CCN(S(C)(=O)=O)CC1 | -2.324 |
| CCc1cc(C)c(C(=O)N2CCCC2CC(=O)c2cnn(C)c2)o1 (stereo unspecified) | -2.154 |
| Cc1noc(C2CCN(CC(=O)N3CCNC(=O)C3)CC2)n1 | -10.42 |

| Structure (SMILES) | Percent Effect [%] |
| --- | --- |
| Cc1n[nH]c(C)c1CCC(=O)N[C@@H]1CCC[C@@H](Oc2ccccc2)[C@@H]1O | 124.4 |
| CCc1cc(N[C@@H]2C[C@H]3CC[C@@H]2C3)n2nccc2n1 | 3.761 |
| CN(Cc1nc(Cc2cccc(C(F)(F)F)c2)no1)C1CCCCC1 | 113.9 |
| COc1ccc(C(=O)N2CC(=O)N(C3CCC3)CC(O)C2)c(OC)c1 (stereo unspecified) | 143.6 |
| O=C(O)C(F)(F)F.O=C(O)C(F)(F)F.O=C(O)c1c(-c2ccncc2)ncc2c1CCN(CC1CCOC1)C2 (stereo unspecified) | 92.6 |
| Cn1c2ncccc2c(=O)n1CC(=O)NCCc1c(F)cccc1F | 97.5 |
| Cc1c(C)n(Cc2ccncc2)c2nc3c(c(N)c12)CCCCC3 | 23.97 |
| COc1ccc(CC(=O)N2CCc3nc(C(=O)N(C)C)sc3CC2)cc1 | -11.26 |
| COc1ccc(OC)c(CN(C(=O)c2ccc(C)[nH]c2=O)C2CC2)c1 | -3.072 |
| Cn1c(CN2CCCC2)nnc1C1CCCN(C(=O)C2CCOCC2)C1 (stereo unspecified) | -15.35 |
| O=C1CC(c2cccc(O)c2)c2c(c(C(=O)O)cn2-c2ccccc2)N1 (stereo unspecified) | 2.755 |
| CN(Cc1ccsc1)C(=O)c1cc(S(=O)(=O)N(C)C)ccc1Cl | 5.417 |
| CC(=O)N1CCc2c(nc(N(C)C)nc2NCc2cccs2)C1 | 5.703 |
| Cc1cc(C(=O)NCC2Cn3nnc(C)c3CO2)no1 (stereo unspecified) | 3.49 |
| CNC(=O)CC1CCN(Cc2nc(-c3ccc(SC)cc3)oc2C)CC1 | -19.45 |
| Cc1ccc(N(Cc2ccco2)C(=O)CC2=NN(C)C(=O)C2)cc1 | 134.3 |
| Cc1ccc(N2CCN(C(=O)COc3nccc(C)n3)CC2)nn1 | -17.48 |
| CCO[C@H]1CO[C@@]2(CCCN(Cc3scnc3C)C2)C1.O=C(O)C(F)(F)F | 114.2 |
| CN(C(=O)Nc1ccccn1)C1CCCN(c2ccccc2)C1=O (stereo unspecified) | -3.011 |
| Cc1cncc(C2CCCN2CCO)n1 (stereo unspecified) | 153.6 |
| CCN1CCN(c2ccc(C(=O)NCCn3ccnc3)cc2F)CC1 | -30.24 |
| Cc1ccc(-c2nc(CN3CCn4c(nnc4C4CC4)C3)cs2)o1 | 3.918 |
| Cc1ccc(C(=O)N2CCC3(CCCN(c4ncc(F)cn4)C3)C2)cn1.O=C(O)C(F)(F)F (stereo unspecified) | 104 |
| CCn1ncc(CN2CCC(O)(Cn3ccc4ncccc43)CC2)c1C | 101.2 |
